# Source: PubChem (National Center for Advancing Translational Sciences (NCATS))
# PLK1 PBD block: PLK1 (human) polo-box domain binding inhibition. Plk1 PBD binding of FITC phosphopeptide, fluorescence polarization. Potency, µM, most hits filed as inhibitors. 360,000 tested, 2.8% active. AID 720504; further: series mostly up to about 57 µM; nearly all actives have a fitted effect of over 65% in size
# Target sequence (P53350 whole entry, looked up, the tested form may be a part): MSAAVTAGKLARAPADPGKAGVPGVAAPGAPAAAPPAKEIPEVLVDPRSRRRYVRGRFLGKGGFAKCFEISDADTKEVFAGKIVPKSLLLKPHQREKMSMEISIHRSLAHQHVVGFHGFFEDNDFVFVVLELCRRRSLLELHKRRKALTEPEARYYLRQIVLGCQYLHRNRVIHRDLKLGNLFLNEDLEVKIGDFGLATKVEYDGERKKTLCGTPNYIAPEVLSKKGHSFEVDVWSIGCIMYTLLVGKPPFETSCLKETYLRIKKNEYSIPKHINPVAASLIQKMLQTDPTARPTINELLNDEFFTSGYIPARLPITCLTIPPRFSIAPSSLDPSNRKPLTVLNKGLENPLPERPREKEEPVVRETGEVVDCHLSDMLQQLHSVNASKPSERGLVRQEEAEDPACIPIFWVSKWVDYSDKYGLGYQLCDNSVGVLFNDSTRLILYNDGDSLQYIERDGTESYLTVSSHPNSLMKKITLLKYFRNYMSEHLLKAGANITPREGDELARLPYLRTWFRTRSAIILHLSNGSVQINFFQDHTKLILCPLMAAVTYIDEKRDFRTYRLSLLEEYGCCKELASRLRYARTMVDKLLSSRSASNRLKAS
# MBNL1-CUG inh: inhibitors of human MBNL1 binding to CUG repeat RNA; Q9NR56; TR-FRET MBNL1-His/biotin-(CUG)12 binding, 665/545 ratio; Potency, µM (highest dose often 57.5 µM), usual class: inhibitors; 280,000 tested, 0.036% active; AID 2675; active means well fitted inhibition curve with a large enough effect in the signal ratio, with a control signal flat, not every such curve was filed as active; inconclusive means small, poorly fitted or top-dose-only effect, or effect the other way, or a change in a side signal; inactive means no such curve, though single readings can be large or run the other way; the % refers to the signal ratio
#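 Compounds (final 92 nM to 58 uM) are added to His-tagged MBNL1 and biotin-(CUG)12, then terbium anti-His antibody and streptavidin-XL665 (5 nM final). After 60 min at room temperature, the 665/545 nm ratio is read.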
# KCNH2 3.1 block: inhibitors of human KCNH2 3.1 potassium channel isoform. U2OS KCNH2 3.1, thallium flux FluxOr; active compounds read low. activity change, % (tested at about 1.8 µM). 340,000 tested, 0.95% active. AID 720553;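 active means maximum activity change below -70%; inconclusive means maximum activity change from -70% to -50%; inactive means maximum activity change above -50%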;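 further: thallium influx rate constant from kinetic fluorescence after stimulation buffer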
#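 We transduce U2OS cells with the mutant 3.1 virus, culture them overnight, load FluxOr with Red40 quencher for 45 min, then add stimulation buffer and read kinetically for 2 min to derive a normalized rate constant.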
# VDR inhibitor: blocks the human vitamin D receptor. AID 504847. Potency, µM, actives largely listed as inhibitors. 400,000 tested, 0.93% active. VDR-SRC2-3 peptide fluorescence polarization, 2 h. P11473
#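 After 23 nl compound addition and a short centrifugation, plates sat for 2 hours at ambient temperature; polarization of fluorescence then indicated loss of VDR binding to peptide SRC2-3.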
# CBFb-RUNX1 inh: CBF-beta/RUNX1 interaction disruption; AID 1477; AlphaScreen CBFb-His/RUNX1-biotin binding, biochemical; 230,000 tested, under 10 active; Q01196+Q13951; Potency, µM (top dose mostly 59.8 µM), hits mostly inhibitors
#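 AlphaScreen binding: CBFb-His and RUNX1-biotin (30 nM each) preincubated 20 min, compound added for 15 min, then nickel and streptavidin beads for 90 min, all at room temperature. Disruption of the interaction by any mechanism counts as activity.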
# hERG WT inh: KCNH2 (human, wildtype) channel inhibition | Q12809 | U2OS, BacMam KCNH2, thallium flux FluxOr; active compounds read low | activity change, % at 1.84 µM | 340,000 tested, 0.37% active;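 active means maximum activity change below -70%; inconclusive means maximum activity change between -70% and -50%; inactive means maximum activity change above -50%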
#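 U2OS cells transduced with wild-type KCNH2 virus are loaded with FluxOr dye for 45 min, and thallium flux is measured in kinetic reads before and after stimulation buffer. Rate constants are normalized to DMSO controls.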
# A number is an active result; n = inactive; u = inconclusive; x = not tested or not shown. Hits are enriched below; roughly 3.8% of the tested compounds scored in any of these assays. Unless noted, the call rests on the fitted dose curve; in most records, active means well fitted curve in the direction sought with a large enough effect; inconclusive means small, poorly fitted or top-dose-only effect, or another doubt; inactive means no such curve, though single readings can be large; an effect the other way counts as inactive or inconclusive.
SMILES,PLK1 PBD block,MBNL1-CUG inh,KCNH2 3.1 block,VDR inhibitor,CBFb-RUNX1 inh,hERG WT inh
CC(C)Cn1c(N)c(C(=O)COC(=O)C2CCCCC2)c(=O)n(C)c1=O,24µM,n,n,u,n,n
O=C1OC2(c3cc(I)c(O)c(I)c3Oc3c2cc(I)c(O)c3I)c2c(Cl)c(Cl)c(Cl)c(Cl)c21,x,x,x,5µM,x,x
O=C1c2ccccc2C(=O)N1CCCc1nc(-c2ccccn2)no1,30µM,n,-100,n,n,n
O=C(COc1ccccc1[N+](=O)[O-])c1ccccc1,n,u,n,n,n,n
COc1ccccc1CNC(=O)c1cc2cccc3c2n1CC(C)S3 (stereo unspecified),x,x,x,n,x,x
Cc1ccc(NC(=O)C2CCN(C(=O)c3cnn(-c4ccccc4)c3-n3cccc3)CC2)cc1,x,x,x,n,x,x
CC(=O)C1=C(C)NC(SCC(=O)c2ccc(Cl)cc2)=C(C#N)C1CC(C)C (stereo unspecified),n,n,n,n,n,n
COc1ccc(NC(=S)NC(NC(C)=O)C(Cl)(Cl)Cl)c([N+](=O)[O-])c1 (stereo unspecified),23.8µM,u,n,n,n,n
CCCCn1c(=O)c2oc3ccccc3c2n(CC(=O)Nc2cc(C)ccc2C)c1=O,x,x,x,n,x,x
CCN(CC)C(=O)CSc1nc(-c2ccccc2F)nc2c1Cc1c(CO)cnc(C)c1O2,x,x,x,n,x,x
CCCCCCCCN1[C@@H](CC(=O)O)c2cc(C(F)(F)F)ccc2S1(=O)=O,n,x,n,n,x,n
COc1ccc2c(c1)C(=O)[C@H](OC(=O)NCc1ccco1)[C@@H](c1ccc(OC)c(Br)c1)O2,x,x,x,56µM,n,x
O=[N+]([O-])c1ccc(OCCCOc2cccc3cccnc23)cc1,n,n,-80,n,x,n
COc1ccc(OC)c(NC(=O)CSc2nnc(C3CCCCC3)o2)c1,23.8µM,n,n,n,n,n
CN=c1scc(C)n1/N=C/c1ccc(O)c(O)c1O,6.7µM,u,n,n,u,n
Cc1csc(C(C)NC(=O)c2ccc(OC3CCN(CCc4ccccc4)CC3)cc2)n1 (stereo unspecified),29.9µM,n,n,n,x,n
O=C(/C=C/c1cccs1)c1ccc(Br)cc1,n,n,n,50µM,n,n
O=c1ccn(C2OC(COP(=O)(O)OC3C(CO)OC(n4ccc(=O)[nH]c4=O)C3O)C(O)C2O)c(=O)[nH]1 (stereo unspecified),x,x,x,n,x,x
O=S(=O)(NCCCN1CCOCC1)c1ccc(Cl)s1,8.4µM,n,n,u,n,n
Cc1ccc(S(=O)(=O)CCC(=O)N2CCN(c3ccc([N+](=O)[O-])cc3)CC2)cc1,n,n,-77,25µM,x,n
O=C(Nc1ccnn1C1CCN(C/C=C/c2ccccc2)CC1)C1CCCC1,n,n,-80,n,x,n
CC(NC(=O)CCc1nnc(-c2ccc(-c3ccccc3)cc2)o1)c1nccs1 (stereo unspecified),n,n,n,n,n,n
O=C(CN1CCN(S(=O)(=O)c2ccccc2)CC1)Nc1ccccc1C(=O)NC1CC1,n,x,u,n,x,n
CCC(Oc1ccccc1)C(=O)Nc1ccc(O)c(-c2nc3cc(C)ccc3o2)c1 (stereo unspecified),x,x,x,n,x,x
Cc1ccc(CSc2nc(=O)c3c(C)cc(C)nc3n2C2CC2)cc1,x,x,x,n,x,x
SMILES,PLK1 PBD block,MBNL1-CUG inh,KCNH2 3.1 block,VDR inhibitor,CBFb-RUNX1 inh,hERG WT inh
O=C(CN1C(=O)c2ccccc2S1(=O)=O)Nc1ncc([N+](=O)[O-])s1,19µM,x,n,n,x,n
COc1cccc(NC(=O)COC(=O)c2c(NC(C)=O)sc(C)c2C)c1,n,x,n,n,x,-73
Cc1cc(O)c(C(=O)/C=C/c2ccccc2O)c(=O)o1,21.2µM,n,n,u,x,n
Cc1ccc(Cn2c(CNC(=O)Cc3cccc([N+](=O)[O-])c3)nc3cccnc32)cc1,x,x,x,n,x,x
COc1ccc(-c2cc(-c3cc(OC)ccc3O)[nH]n2)cc1,6.7µM,n,n,u,n,n
O=C(CN1C2=NCCCN2c2ccccc21)c1ccc(Br)s1,n,n,-86,n,n,n
COC(=O)C(N)CS (stereo unspecified),x,x,x,17.8µM,u,x
